The values below come from ChEMBL document CHEMBL1961873, “Compounds: GSK PKIS; Assays: Nanosyn kinase panel” (2012).

For experiment [1], the target named is Tyrosine-protein kinase Fyn (Homo sapiens) (UniProt P06241). The following applies: at 1 µM.
Experiment [2] deals with Tyrosine-protein kinase HCK (Homo sapiens) (UniProt P08631). Particulars: at 0.1 µM.
Experiment [3] shares this target. Particulars: at 1 µM.
For experiment [4], the target named is Insulin-like growth factor 1 receptor (Homo sapiens) (UniProt P08069). The following applies: at 0.1 µM.
Experiment [5] has the same target. The following applies: at 1 µM.
Experiment [6] concerns the target Insulin receptor (Homo sapiens) (UniProt P06213). The following applies: at 0.1 µM.
The target is the same in experiment [7]. Particulars: at 1 µM.
Experiment [8] concerns the target Insulin receptor-related protein (Homo sapiens) (UniProt P14616). The following applies: at 0.1 µM.
Experiment [9] shares this target. Particulars: at 1 µM.
In experiment [10] the target is T1, Tyrosine-protein kinase ITK/TSK (Homo sapiens) (UniProt Q08881).
T1 sequence (whole entry): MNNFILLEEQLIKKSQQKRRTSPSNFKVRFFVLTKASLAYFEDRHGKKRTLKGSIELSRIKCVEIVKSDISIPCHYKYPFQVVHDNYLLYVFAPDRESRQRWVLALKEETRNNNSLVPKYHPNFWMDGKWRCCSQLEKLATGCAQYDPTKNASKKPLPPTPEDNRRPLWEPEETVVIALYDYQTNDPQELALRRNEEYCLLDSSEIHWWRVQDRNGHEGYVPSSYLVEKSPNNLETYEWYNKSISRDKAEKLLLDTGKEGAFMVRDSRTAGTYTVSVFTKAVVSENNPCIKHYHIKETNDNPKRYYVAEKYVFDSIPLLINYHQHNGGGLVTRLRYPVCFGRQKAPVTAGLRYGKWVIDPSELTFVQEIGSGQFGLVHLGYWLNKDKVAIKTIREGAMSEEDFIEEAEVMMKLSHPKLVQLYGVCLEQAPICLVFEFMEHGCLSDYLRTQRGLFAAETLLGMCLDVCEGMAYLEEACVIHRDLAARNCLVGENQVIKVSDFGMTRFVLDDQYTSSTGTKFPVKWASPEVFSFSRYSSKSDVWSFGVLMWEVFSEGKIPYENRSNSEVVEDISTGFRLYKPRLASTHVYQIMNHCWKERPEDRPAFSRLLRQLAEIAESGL
The following applies: at 0.1 µM.

Experiment [11] deals with T1, Tyrosine-protein kinase ITK/TSK (Homo sapiens). Particulars: at 1 µM.
Experiment [12] deals with Tyrosine-protein kinase JAK1 (Homo sapiens) (UniProt P23458). The following applies: at 0.1 µM.
For experiment [13] the target is unchanged. Particulars: at 1 µM.
The target of experiment [14] is Tyrosine-protein kinase JAK2 (Homo sapiens) (UniProt O60674). Particulars: at 0.1 µM.
Experiment [15] has the same target. The following applies: at 1 µM.
The target in experiment [16] is T2, Tyrosine-protein kinase JAK3 (Homo sapiens) (UniProt P52333).
T2 sequence (whole entry): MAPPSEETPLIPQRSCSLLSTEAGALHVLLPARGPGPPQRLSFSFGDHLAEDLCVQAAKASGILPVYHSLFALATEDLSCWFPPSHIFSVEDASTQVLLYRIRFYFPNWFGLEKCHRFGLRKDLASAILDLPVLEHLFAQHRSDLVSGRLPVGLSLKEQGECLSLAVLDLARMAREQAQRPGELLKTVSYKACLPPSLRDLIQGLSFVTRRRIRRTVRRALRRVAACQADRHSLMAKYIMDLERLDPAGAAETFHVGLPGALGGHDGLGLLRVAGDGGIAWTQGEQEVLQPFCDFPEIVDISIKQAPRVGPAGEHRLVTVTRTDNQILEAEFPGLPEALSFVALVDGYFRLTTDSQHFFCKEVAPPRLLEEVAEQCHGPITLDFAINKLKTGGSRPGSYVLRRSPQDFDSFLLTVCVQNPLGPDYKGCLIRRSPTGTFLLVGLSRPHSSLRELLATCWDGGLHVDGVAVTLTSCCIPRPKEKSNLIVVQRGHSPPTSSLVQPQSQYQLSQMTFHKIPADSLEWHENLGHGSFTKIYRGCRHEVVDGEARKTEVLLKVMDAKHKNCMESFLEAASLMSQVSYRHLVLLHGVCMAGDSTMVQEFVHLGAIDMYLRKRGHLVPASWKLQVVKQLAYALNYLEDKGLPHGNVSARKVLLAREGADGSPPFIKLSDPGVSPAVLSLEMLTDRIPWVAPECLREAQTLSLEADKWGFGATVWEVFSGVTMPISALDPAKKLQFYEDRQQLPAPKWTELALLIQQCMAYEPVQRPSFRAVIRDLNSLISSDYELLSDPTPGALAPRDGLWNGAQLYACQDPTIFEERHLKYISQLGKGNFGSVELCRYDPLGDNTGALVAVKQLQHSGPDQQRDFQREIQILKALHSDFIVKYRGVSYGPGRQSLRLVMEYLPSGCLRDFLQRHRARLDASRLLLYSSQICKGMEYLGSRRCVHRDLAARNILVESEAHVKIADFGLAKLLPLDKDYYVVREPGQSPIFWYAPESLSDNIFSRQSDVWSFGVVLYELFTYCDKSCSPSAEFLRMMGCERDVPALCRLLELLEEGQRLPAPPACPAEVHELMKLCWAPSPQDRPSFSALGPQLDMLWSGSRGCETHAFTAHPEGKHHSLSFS
The following applies: at 0.1 µM.

For experiment [17], the target named is T2, Tyrosine-protein kinase JAK3 (Homo sapiens). The following applies: at 1 µM.
The target of experiment [18] is Vascular endothelial growth factor receptor 2 (Homo sapiens) (UniProt P35968). Particulars: at 0.1 µM.
For experiment [19] the target is unchanged. The following applies: at 1 µM.
In experiment [20] the target is Mast/stem cell growth factor receptor Kit (Homo sapiens) (UniProt P10721). Particulars: at 0.1 µM.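 Further: values are mean inhibition of KIT, from the GSK PKIS dataset.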

Chain of Tyrosine-protein kinase JAK1 (Homo sapiens) (P23458 whole entry): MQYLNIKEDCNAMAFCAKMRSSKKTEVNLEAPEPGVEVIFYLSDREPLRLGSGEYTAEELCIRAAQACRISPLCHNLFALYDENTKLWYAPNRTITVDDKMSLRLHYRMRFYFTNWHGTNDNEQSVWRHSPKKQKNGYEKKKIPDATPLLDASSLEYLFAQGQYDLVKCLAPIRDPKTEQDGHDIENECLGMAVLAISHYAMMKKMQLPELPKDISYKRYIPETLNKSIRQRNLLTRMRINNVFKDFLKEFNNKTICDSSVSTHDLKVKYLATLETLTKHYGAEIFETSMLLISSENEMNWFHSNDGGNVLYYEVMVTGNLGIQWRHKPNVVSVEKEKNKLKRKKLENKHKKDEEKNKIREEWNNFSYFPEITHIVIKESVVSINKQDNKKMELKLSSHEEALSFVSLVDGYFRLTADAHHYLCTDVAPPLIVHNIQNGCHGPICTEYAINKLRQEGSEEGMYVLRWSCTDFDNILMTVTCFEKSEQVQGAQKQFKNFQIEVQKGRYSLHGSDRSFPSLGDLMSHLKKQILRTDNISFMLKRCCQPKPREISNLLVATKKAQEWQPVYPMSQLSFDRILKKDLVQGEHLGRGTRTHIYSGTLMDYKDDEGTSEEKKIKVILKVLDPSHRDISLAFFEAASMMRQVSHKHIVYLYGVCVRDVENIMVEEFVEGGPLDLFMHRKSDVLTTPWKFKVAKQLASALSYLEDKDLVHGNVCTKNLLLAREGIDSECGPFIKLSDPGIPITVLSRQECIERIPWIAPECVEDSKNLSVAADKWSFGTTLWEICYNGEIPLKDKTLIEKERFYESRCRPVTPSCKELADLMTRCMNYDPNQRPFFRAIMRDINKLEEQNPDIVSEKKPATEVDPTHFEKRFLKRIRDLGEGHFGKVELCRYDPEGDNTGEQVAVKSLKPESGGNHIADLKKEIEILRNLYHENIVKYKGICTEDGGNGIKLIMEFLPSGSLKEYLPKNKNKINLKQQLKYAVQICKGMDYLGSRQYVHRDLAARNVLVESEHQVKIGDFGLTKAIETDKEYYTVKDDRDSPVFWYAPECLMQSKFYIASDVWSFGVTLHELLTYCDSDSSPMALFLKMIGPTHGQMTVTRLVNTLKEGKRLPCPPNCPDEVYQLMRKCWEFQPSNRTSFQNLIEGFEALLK
Chain of Tyrosine-protein kinase Fyn (Homo sapiens) (P06241 2-537 limits assumed): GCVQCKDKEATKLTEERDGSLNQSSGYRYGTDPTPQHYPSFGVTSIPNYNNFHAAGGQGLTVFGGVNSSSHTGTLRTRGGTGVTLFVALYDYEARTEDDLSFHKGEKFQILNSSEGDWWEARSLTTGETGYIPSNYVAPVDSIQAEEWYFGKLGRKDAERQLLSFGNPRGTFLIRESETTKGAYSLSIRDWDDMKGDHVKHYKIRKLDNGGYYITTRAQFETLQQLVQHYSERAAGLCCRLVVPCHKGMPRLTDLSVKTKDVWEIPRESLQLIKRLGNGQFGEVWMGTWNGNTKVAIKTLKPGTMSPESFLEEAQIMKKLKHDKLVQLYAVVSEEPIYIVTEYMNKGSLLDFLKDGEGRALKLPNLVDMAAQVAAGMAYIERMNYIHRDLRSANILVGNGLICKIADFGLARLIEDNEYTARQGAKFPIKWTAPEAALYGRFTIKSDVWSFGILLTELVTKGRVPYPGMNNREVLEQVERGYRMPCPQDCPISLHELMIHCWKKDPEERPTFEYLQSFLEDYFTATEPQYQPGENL
Chain of Insulin receptor (Homo sapiens) (P06213 28-758 limits assumed): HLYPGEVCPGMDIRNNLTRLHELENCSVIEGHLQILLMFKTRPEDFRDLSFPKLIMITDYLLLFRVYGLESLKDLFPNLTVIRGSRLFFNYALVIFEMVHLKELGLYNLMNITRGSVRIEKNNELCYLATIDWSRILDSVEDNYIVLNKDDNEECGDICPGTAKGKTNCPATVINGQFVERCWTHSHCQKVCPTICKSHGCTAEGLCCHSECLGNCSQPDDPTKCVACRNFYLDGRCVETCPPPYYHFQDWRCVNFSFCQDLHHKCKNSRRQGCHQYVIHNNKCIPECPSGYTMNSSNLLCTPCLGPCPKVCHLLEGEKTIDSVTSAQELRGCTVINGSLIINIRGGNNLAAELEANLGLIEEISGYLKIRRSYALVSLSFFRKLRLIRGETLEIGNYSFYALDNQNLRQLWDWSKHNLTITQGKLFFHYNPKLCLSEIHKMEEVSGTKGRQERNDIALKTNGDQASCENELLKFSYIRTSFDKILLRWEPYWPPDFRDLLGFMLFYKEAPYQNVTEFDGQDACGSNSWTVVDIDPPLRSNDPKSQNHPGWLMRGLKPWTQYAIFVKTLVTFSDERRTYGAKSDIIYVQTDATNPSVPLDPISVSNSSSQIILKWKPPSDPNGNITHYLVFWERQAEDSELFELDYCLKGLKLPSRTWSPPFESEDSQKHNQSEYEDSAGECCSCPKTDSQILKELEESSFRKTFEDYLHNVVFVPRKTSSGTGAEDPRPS
Chain of Insulin receptor (Homo sapiens) (P06213 763-1382 limits assumed): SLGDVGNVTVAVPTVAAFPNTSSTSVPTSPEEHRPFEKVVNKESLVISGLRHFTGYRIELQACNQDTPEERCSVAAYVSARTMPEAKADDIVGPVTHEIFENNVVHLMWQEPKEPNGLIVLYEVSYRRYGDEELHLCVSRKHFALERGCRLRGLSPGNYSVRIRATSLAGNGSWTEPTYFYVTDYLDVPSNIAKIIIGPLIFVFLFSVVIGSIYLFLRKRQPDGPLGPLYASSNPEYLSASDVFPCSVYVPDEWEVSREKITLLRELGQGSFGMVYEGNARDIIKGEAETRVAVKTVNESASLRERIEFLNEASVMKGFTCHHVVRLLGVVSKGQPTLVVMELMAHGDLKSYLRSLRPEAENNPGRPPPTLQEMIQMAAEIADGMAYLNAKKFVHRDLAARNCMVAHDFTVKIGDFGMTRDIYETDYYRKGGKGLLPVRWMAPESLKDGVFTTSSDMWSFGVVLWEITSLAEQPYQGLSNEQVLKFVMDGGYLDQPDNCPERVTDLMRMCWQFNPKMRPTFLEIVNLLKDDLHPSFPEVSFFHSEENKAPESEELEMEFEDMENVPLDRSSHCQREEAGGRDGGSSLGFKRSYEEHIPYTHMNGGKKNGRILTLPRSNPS
Chain of Tyrosine-protein kinase HCK (Homo sapiens) (P08631 2-526 limits assumed): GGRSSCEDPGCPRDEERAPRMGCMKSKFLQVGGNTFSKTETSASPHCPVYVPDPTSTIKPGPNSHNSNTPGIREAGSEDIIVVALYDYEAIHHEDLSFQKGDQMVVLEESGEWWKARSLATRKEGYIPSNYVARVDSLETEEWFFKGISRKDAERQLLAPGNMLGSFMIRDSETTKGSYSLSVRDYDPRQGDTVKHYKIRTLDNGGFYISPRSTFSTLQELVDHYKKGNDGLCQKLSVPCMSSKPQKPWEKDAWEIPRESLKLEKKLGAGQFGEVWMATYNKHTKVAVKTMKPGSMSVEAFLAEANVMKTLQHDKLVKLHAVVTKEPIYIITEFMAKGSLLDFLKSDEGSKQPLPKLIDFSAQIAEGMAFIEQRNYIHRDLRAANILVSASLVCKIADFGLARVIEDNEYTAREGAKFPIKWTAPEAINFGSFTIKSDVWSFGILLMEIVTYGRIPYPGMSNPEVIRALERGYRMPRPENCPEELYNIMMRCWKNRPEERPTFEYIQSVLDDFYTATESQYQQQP
Chain of Tyrosine-protein kinase JAK2 (Homo sapiens) (O60674 whole entry): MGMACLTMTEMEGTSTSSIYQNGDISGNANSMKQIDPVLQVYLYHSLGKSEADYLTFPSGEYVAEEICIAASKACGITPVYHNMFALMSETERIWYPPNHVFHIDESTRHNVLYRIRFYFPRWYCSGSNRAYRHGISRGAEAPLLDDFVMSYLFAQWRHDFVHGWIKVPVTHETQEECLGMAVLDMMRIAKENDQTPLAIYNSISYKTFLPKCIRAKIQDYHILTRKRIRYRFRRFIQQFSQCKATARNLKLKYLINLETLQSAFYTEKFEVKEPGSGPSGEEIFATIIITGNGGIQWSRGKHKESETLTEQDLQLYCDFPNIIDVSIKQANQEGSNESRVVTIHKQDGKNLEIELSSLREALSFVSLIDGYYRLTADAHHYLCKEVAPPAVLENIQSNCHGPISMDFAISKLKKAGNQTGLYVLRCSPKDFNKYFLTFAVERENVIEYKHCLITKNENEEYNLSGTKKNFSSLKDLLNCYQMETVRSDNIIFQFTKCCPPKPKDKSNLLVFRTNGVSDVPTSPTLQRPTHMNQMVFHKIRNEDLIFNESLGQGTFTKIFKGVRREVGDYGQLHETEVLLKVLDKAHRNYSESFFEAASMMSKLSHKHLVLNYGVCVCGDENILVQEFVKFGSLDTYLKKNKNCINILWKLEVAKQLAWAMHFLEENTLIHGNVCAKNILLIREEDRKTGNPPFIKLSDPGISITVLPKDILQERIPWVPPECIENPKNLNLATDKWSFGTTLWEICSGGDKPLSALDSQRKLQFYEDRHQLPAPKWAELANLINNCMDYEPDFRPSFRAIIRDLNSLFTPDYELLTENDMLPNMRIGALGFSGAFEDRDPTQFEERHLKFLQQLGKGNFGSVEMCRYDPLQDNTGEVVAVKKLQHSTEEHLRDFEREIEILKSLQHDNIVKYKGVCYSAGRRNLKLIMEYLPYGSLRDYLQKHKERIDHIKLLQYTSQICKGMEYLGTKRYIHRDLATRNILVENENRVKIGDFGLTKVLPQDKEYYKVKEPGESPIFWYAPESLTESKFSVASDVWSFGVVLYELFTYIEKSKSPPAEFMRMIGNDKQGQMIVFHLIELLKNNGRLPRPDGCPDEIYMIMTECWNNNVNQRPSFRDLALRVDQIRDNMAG

For `COc1cc(C)c(NC(=O)CN(C)C)cc1Nc1nc(Nc2cccc(F)c2C(N)=O)c2cc[nH]c2n1`, the inhibition in experiment [1] is 2.42%; in [2], 4.13%; in [3] it was 3.71%; in [4], 93.6%; in experiment [5] it was 95.5%; in [6] it was 99.9%. For the same compound, the inhibition turned out to be 99.9% in [7]; 90.8% in experiment [8]; 97.7% in experiment [9]; 1.36% in [10]; 1.95% in experiment [11]; 2.55% in experiment [12]. Further, the inhibition in experiment [13] is -4.44%; in [14], 0.46%; in experiment [15] it was 0.22%; in experiment [16], 0.71%; in experiment [17], -1.63%; in [18] it was 3.26%. In addition, the inhibition was 4.13% in [19] and 2.98% in [20].

Take `CC1=C(C(=O)Nc2ccc3[nH]ncc3c2)C(c2ccc(Cl)c(Cl)c2)CC(=O)N1` (stereo not given): the inhibition in experiment [1] is 2.37%; in experiment [2], 6.21%; in experiment [3], 7.31%; in [4], -0.16%; in experiment [5] it was 1.11%; in experiment [6], 1.45%. Moreover, the inhibition in [7] came to 1.96%; in experiment [8], 0.58%; in experiment [9], 1.03%; in [10], 1.18%; in experiment [11], 0.67%; in [12], 5.41%. Further, the inhibition was 36.6% in experiment [13]; 1.94% in experiment [14]; 23.5% in experiment [15]; 0.78% in [16]; 18% in [17]; 3.14% in [18]. The inhibition turned out to be 5.12% in experiment [19] and 3.22% in experiment [20].

For the compound `CCn1c(-c2nonc2N)nc2ccncc21`, the inhibition was -0.65% in experiment [1]; 3.79% in [2]; 3.12% in experiment [3]; -0.2% in experiment [4]; 1.25% in [5]; 3.48% in [6]. The inhibition in experiment [7] was 5.38%; in [8], -0.17%; in [9], -0.42%; in experiment [10], 0.26%; in experiment [11], 0.76%; in [12], 1.34%. The inhibition in experiment [13] was 6.51%; in experiment [14], 0.33%; in experiment [15], 0.91%; in [16], -1.14%; in experiment [17], 2.73%; in [18] it was 1.87%. Moreover, the inhibition in experiment [19] is 2.46%; in [20], -0.66%.

`COc1ccc(-c2ccncc2)cc1C(N)=O`: the inhibition in experiment [1] came out at 3.66%; in experiment [2], 6.67%; in experiment [3], 9.92%; in experiment [4] it was 3.69%; in [5], 4.13%; in [6], 9.09%. For the same compound, the inhibition in experiment [7] stood at 6.94%; in experiment [8], 2.71%; in experiment [9] it was 2.24%; in experiment [10] it was 1.95%; in experiment [11], 2.32%; in experiment [12] it was 0.28%. The inhibition in [13] was 3.27%; in experiment [14] it was 2.44%; in experiment [15], 3.4%; in experiment [16] it was -2%; in [17], 0.37%; in experiment [18], 2.67%. Besides, the inhibition in experiment [19] was 13%; in [20] it was 3.75%.

For `COc1ccc(COc2ccc(Cc3cnc(N)nc3N)cc2OC)cc1`, the inhibition in [1] is 1.28%; in experiment [2], 3.28%; in [3] it was 3.12%; in experiment [4] it was -2.27%; in experiment [5] it was -0.91%; in experiment [6], 0.54%. For the same compound, the inhibition in experiment [7] was -1%; in experiment [8] it was 0.04%; in experiment [9], -0.57%; in [10], 1.47%; in experiment [11], 2.31%; in experiment [12] it was 3.77%. In addition, the inhibition in experiment [13] was -0.05%; in [14], 1.99%; in experiment [15], 4.19%; in experiment [16] it was 2.12%; in experiment [17], 3.61%; in experiment [18], 6.02%. Further, the inhibition is 9.65% in experiment [19] and 1.04% in [20].

Turning to `Cc1cc(O)cc(C)c1/C=C/c1cncc(-c2nn[nH]n2)c1`, the inhibition in [1] is 52.3%; in experiment [2], 20.6%; in [3] it was 74.9%; in [4], -3.59%; in [5], -2.05%; in experiment [6], 7.59%. The inhibition in [7] was 8.18%; in experiment [8], 2.98%; in experiment [9], 2.21%; in [10], -2.15%; in [11], -1.93%; in [12], 1.7%. Further, the inhibition in experiment [13] is 4.82%; in experiment [14], 1.66%; in experiment [15] it was 2.27%; in experiment [16], -4.63%; in experiment [17], -3.88%; in experiment [18], 4.58%. Further, the inhibition in [19] was 10.2%; in [20], 11.9%.
